Screening results deposited in PubChem BioAssay by several laboratories.
In the library only some 2% were active in any assay of this set; here they are far more common.
PKA-R1A act: activators of PKA-R1A complex; P00514+P68181; PKA-R1A dissociation, Cy5-IP20 fluorescence polarization; scaled: DMSO 0%, 113 µM cGMP 100%; activation, % at 11.4 µM; 0.083% of 340,000 active; AID 504707;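 active = percent activation above the mean of all tested compounds plus 3 SD, cut at about 19% in these data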;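 note: higher means more PKAc released from R1A so a rise in polarization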
MsrA inh: inhibitors of bovine MsrA; 0.75% of 360,000 active; inhibition, % at 15.5 µM; purified bovine MsrA, absorbance read-out;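 note: 0% = vehicle wells with enzyme and 100% = reference inhibitor wells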
PKA-R2B activ: activates the human PKA-R2B holoenzyme complex; activation, % at 11.4 µM; 0.079% of 340,000 active; PKA-R2B holoenzyme dissociation, Cy5-IP20 fluorescence polarization; R2B truncated from residue 108, S112A mutant; 0% DMSO only, 100% 113 µM cGMP;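 active = activation above a cutoff set at the mean over all compounds plus 3 SD, cut at about 18% in these data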;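 note: higher means more holoenzyme dissociation and a rise in polarization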
Target sequence (P31323 whole entry, looked up, other chains not shown, the tested form may be a part): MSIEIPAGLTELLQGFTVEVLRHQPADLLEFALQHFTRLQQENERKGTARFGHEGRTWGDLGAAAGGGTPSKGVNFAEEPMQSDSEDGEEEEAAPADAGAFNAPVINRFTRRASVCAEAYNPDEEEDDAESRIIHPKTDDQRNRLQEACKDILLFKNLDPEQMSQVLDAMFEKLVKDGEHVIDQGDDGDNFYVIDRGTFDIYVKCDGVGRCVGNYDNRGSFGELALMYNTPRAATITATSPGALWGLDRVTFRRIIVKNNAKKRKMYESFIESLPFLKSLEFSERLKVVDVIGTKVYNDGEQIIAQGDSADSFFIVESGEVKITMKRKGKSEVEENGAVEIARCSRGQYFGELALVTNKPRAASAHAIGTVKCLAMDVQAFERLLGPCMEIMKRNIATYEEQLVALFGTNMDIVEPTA
bovine MsrA act: bovine methionine sulfoxide reductase A activation. AID 602163. activation, % at 10.6 µM. purified bovine MsrA, absorbance read-out. 0.3% of 360,000 active; in the data active = activation above about 7.5%;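 note: 0% = vehicle and 100% = reference activator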
Mot1-301 SUMO: SUMOylation pathway inhibition by Mot1-301 growth rescue; S. cerevisiae Mot1-301 growth rescue, ATP luminescence, 38.5C; percent above DMSO median, 100 means doubled; AID 2716; 1% of 320,000 active; growth rescue, % at 18.8 µM;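 active = every valid replicate shows activation above 250% relative to neutral control wells; inactive = the rest, any valid replicate at or below 250%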;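 note: OY570 slx delta 5 strain wells were the positive control but not used for scaling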
MsrA act confirm: bovine methionine sulfoxide reductase A activation confirmed. shares compounds with bovine MsrA act. purified bovine MsrA, absorbance read-out. activation, % at 10.6 µM. 12% of 1,000 active; in the data active = activation above about 4%;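 note: enzyme coupled to thioredoxin and thioredoxin reductase with NADPH; 0% = vehicle wells and 100% = reference activator wells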
MsrA inh confirm: bovine MsrA inhibition, confirmed; shares compounds with MsrA inh; purified bovine MsrA, absorbance read-out; inhibition, % at 15.5 µM; 41% of 2,300 active;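 note: coupled to thioredoxin reductase with NADPH and selenocystamine and DMSO as substrate; 0% = vehicle only and 100% = full effect of reference inhibitor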
Active calls of the source: *; nt = no result shown. Cut-off read from the data, not from the text of the source, unless noted: active = inhibition above about 4.5%; inactive = the rest.

SMILES	PKA-R1A act	MsrA inh	PKA-R2B activ	bovine MsrA act	Mot1-301 SUMO	MsrA inh confirm	others
Cc1ccccc1C(=O)N[C@@H](Cc1cccnc1)C(=O)N1CCC[C@H]1C(=O)NC1CCCC1	nt	1	nt	nt	nt	nt
Cc1ccc(NC(=O)CCNS(=O)(=O)c2cccc3nonc23)cc1Cl	5	0	5	-4	694	nt
COc1cc(C=c2c3ccccc3n3c2cc(-c2ccccc2)[n+]3C)cc(OC)c1OC	6	12*	11	18*	nt	2	MsrA act confirm=9.9*
Cc1cc(NC(=O)COC(=O)C2=NN(c3ccccc3)C(=O)CC2)c([N+](=O)[O-])cc1C	-6	0	0	-7	-7	nt
Cc1c(C(=O)NCc2ccccc2C(F)(F)F)sc(=O)n1Cc1ccc(Cl)c(Cl)c1	nt	3	nt	-2	nt	nt
CCN(CC)c1ncnc2c1ncn2[C@H]1CN(Cc2ccc3c(c2)OCO3)C[C@@H](CO)O1	nt	0	nt	-1	nt	nt
CC(C)C#Cc1ccc2c(c1)O[C@@H](CN(C)S(=O)(=O)c1cn(C)cn1)[C@@H](C)CN([C@H](C)CO)S2(=O)=O	8	-1	2	2	nt	nt
COc1ccc(-c2c(C(=O)c3ccc(Br)cc3)[nH]c(N)c2C(=O)NCCc2c[nH]c3ccccc23)cc1OC	nt	1	nt	nt	nt	nt
O=C(CCNS(=O)(=O)c1cccc2nonc12)Nc1ccc(Cl)cc1	2	0	-7	13*	10	nt	MsrA act confirm=1
C1CCCC(NC2=NCCO2)CCC1	8	nt	-2	9.5*	193	nt	MsrA act confirm=0
C[C@H]1CN(C(=O)OC(C)(C)C)CCN1c1ccc(N2CC[C@@H](O)C2)c(C#N)c1	nt	0	nt	nt	nt	nt
CC1(C(=O)NS(=O)(=O)c2cccc(F)c2)CCN1C(=O)CCC1CCCC1 (stereo not given)	nt	-1	nt	-4	nt	nt
CCC(C)Sc1nc2ccccc2c(=O)[nH]1 (stereo not given)	2	0	-3	15*	24	nt	MsrA act confirm=-1
CCOC(=O)N[C@@H](CC(C)C)C(=O)N1CCC[C@H]1C(=O)NCc1ccccc1	nt	0	nt	nt	nt	nt
CC(C(=O)N1CCCCC1)n1ncn2cccc2c1=O (stereo not given)	8	0	-3	20*	272	nt	MsrA act confirm=0
O=C1c2ccccc2C(=O)c2cc(S(=O)(=O)Nc3ccccc3)ccc21	0	29*	-5	10.0*	5	31*	MsrA act confirm=5.8*
COc1ccc(CNC(=O)c2c(C)oc3c2C(=O)c2ccccc2C3=O)cc1	-3	7.6*	4	7.9*	-29	9.0*	MsrA act confirm=8.0*
COC(=O)C1=C(C)N(Cc2ccccc2C(F)(F)F)C(=NCc2ccc(C(F)(F)F)cc2)NC1CCc1ccccc1 (stereo not given)	nt	-1	nt	nt	nt	nt
CCC(c1nnnn1C(C)(C)C)N1CCN(C2CCCC2)CC1 (stereo not given)	-14	0	-1	8.1*	0	nt	MsrA act confirm=-1
O=C(Nc1ccc2cn[nH]c2c1)c1c(Cl)cccc1Cl	2	0	4	-6	-9	nt
C[C@H]1CN([C@@H](C)CO)C(=O)CCCn2cc(nn2)CO[C@@H]1CN(C)S(=O)(=O)c1ccc(F)cc1	nt	-1	nt	nt	nt	nt
CC(C)OC(=O)[C@@H](Cc1ccccc1)N[C@H](/C=C/c1ccccc1)[C@@H](O)Cc1ccccc1	nt	1	nt	nt	nt	nt
O=C1NC(=O)/C(=C/c2ccco2)N1	-1	7.9*	4	-7	-7	6.2*
COc1cc(/C=C(/C(=O)O)c2ccc(-c3ccccc3)cc2)cc(OC)c1OC	-7	0	1	-4	0	nt
C=CCn1c(-c2csc(-c3ccccc3)n2)n[nH]c1=S	-17	5.4*	-8	0	30	3
SMILES	PKA-R1A act	MsrA inh	PKA-R2B activ	bovine MsrA act	Mot1-301 SUMO	MsrA inh confirm	others
CC(C)NC(=O)c1cc(C2CCCCN2S(=O)(=O)c2ccc(F)cc2F)on1 (stereo not given)	nt	-1	nt	-2	nt	nt
COCCn1c(C)cc(C(=O)COc2nc3ccccc3nc2C)c1C	1	4.8*	-13	-12	nt	2
C1CCC(NC2=NCCO2)CC1	3	-1	1	-4	nt	nt
CC(NC(=O)COC(=O)C1=NN(c2ccccc2)C(=O)CC1)c1ccccc1 (stereo not given)	-3	0	-7	-8	nt	nt
C=CCN=C1NC(c2ccc(Cl)cc2)C(C(=O)OC)=C(C)N1C (stereo not given)	nt	0	nt	nt	nt	nt
COc1cc(OC)cc(-c2oc(=O)c3cc(OC)c(OC)cc3c2C#CCCO)c1	-9	11*	-11	-5	-14	7.8*
O=C(COC(=O)C1=NN(c2ccccc2)C(=O)CC1)Nc1ccc([N+](=O)[O-])cc1C(F)(F)F	-5	12*	5	-2	-11	11*
CSc1ccc(/C=C2\CCn3c2nc2cc(C(=O)O)ccc2c3=O)cc1	3	5.0*	-1	10*	-15	4.8*	MsrA act confirm=-6
Cc1csc(-c2nc3ccccc3n2C(C)c2nc3ccccc3[nH]2)c1 (stereo not given)	nt	-1	nt	nt	nt	nt
COc1ccc(S(=O)(=O)Nc2ccc3c(c2)C(=O)N([C@H](C)CO)C[C@H](C)[C@H](CN(C)C(=O)Nc2ccc(F)cc2)OCCCC[C@@H](C)O3)cc1	nt	0	nt	nt	nt	nt
COC(=O)c1ccc(/C=C2\CCn3c2nc2cc(C(=O)O)ccc2c3=O)cc1	-6	nt	-4	-2	7	nt
C=CCN1C(=O)c2n[nH]c(C(C)C)c2C1c1ccccc1 (stereo not given)	nt	0	nt	nt	nt	nt
CN(C)c1ccc(C(=O)c2ccccc2C(=O)O)c(O)c1	-9	6.4*	-2	-8	1	5.8*
CC(C(=O)N1CCN(Cc2ccccc2)CC1)n1ncn2cccc2c1=O (stereo not given)	2	0	5	-1	2	nt
CCOC(=O)c1nnn(-c2nonc2-c2ccccc2)c1C	-6	19*	-2	0	-8	14*
O=C1C(Cl)=C(Nc2ccc3cn[nH]c3c2)C(=O)c2ccccc21	-11	17*	-11	26*	1	10*	MsrA act confirm=15*
O=C(c1ccccc1)c1coc2c1C(=O)c1ccccc1C2=O	0	19*	1	8.2*	-4	26*	MsrA act confirm=16*
CCC(C)c1ccccc1NC(=O)COC(=O)C1=NN(c2ccccc2)C(=O)CC1 (stereo not given)	11	39*	2	-4	15	30*
CC(c1nccs1)N(C)c1nc2nonc2nc1N(C)C (stereo not given)	5	4.9*	-13	-10	1	2
CCNC(=O)N1CCN(c2ccc(N3CCN(C(=O)NCC)[C@H](C)C3)c(C)c2)[C@@H](C)C1	nt	0	nt	nt	nt	nt
C=CCn1c(-c2csc(-c3ccc(Cl)cc3)n2)n[nH]c1=S	-6	0	-1	-1	nt	nt
